Source: PubChem BioAssay
An excerpt weighted towards active compounds, which were near 3.3% of everything screened.
PI4K2A block – PI4K2A (human) kinase inhibition; Q9BTU6; purified PI4K2A, ADP-Glo luminescence, 1 h; stronger effect = lower value; activity change, negative = inhibition, % at 76.9 µM; 420,000 compounds, 0.13% hits; in the data active = activity change below about -50%; inconclusive = mostly about -30% to -49%;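 also: -100% = wells without enzyme as full effect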
Target sequence (Q9BTU6 whole entry, looked up): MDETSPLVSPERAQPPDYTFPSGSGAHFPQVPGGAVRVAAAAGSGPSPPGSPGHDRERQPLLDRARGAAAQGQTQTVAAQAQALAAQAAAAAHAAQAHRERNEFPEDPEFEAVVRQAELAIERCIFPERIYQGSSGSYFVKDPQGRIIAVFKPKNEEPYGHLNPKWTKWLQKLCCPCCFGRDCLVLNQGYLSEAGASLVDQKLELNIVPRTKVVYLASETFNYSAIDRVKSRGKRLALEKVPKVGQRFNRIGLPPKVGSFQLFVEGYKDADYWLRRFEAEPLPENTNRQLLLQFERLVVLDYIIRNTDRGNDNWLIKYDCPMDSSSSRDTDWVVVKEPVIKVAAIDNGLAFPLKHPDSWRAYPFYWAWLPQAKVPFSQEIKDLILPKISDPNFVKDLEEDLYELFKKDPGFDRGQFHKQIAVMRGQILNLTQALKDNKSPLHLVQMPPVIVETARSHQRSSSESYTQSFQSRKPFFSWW
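ADP-Glo luminescence measured ADP generated by PI4K2A enzyme (4 ug/mL before mixing) with 1.2 mM PI substrate (pre-mix) and 300 microM ATP (pre-mix). Tris pH7.5 buffer with MgCl2, Triton X-100; 1 h reaction at ambient temperature.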
DRD3 antagonist – blocks the human D3 dopamine receptor; P35462; D3R cells, DiscoveRx beta-arrestin luminescence, antagonist mode; stronger effect = lower value; max response, negative = inhibition, %; 360,000 compounds, 2.5% hits; AID 652054; in the data active = max response below about -50%; inconclusive = no clear call, values can overlap the other calls; also: % is scaled to controls: 0 for no effect and ±100 for the full control effect
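Cells expressing the human receptor were seeded at 1500 cells/well, incubated overnight at 37 degrees C in 5% CO2, then exposed to library compounds with dopamine controls for 90 minutes at 37 degrees C before luminescent detection.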
LDHA block – LDHA (human) enzyme inhibition; P00338; purified LDHA, NADH/diaphorase-resazurin fluorescence; stronger effect = lower value; activity change, % (values are at about 110 or 230 µM); 480,000 compounds, 0.15% hits; AID 1347041; in the data active = activity change below about -30%; inconclusive = mostly about -25% to -30%;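 also: plate controls were DMSO wells for no effect and wells without enzyme for full effect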
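Resorufin fluorescence (ex540/em590), read at 0 and 20 min after diaphorase/resazurin addition, reports the NADH left after a 5 min room-temperature reaction of 2 nM human LDH5 with 0.06 mM NADH and 0.2 mM pyruvate.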
DRD3 agonist – agonists of human D3 dopamine receptor | max activation, % | D3R DiscoveRx beta-arrestin cells, luminescence, 90 min | AID 652048 | 410,000 compounds, 0.58% hits; in the data active = max activation above about 30%; also: 0% is about no effect
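Cells at 1500/well, incubated overnight, then treated with pinned compounds (dopamine as control) for 90 min at 37 degrees C. DiscoveRx reagent added for 30 - 60 minutes at room temperature; luminescence read.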
PI5P4Ka inh – blocks human PI5P4K alpha kinase activity | P48426 | PI5P4Kalpha enzyme, ADP-Glo luminescence, 60 min; stronger effect = lower value | max response, % | 330,000 compounds, 1.2% hits | AID 652105; active = max response of -50% or lower; inconclusive = between -30% and -50%; inactive = -30% or higher; also: value at the top dose of about 77 µM; % is scaled to controls: 0 for no effect and ±100 for the full control effect
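PI5P4Kalpha ADP-Glo assay; 5 microM ATP final; 60 min RT reaction; HEPES pH 7.4/EGTA/CHAPS, 5% DMSO; controls lacking substrate or enzyme; luminescent end-point.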
Numbers without * were called inactive; ? = inconclusive; . = no result shown; ! = not confirmed by another sample.

SMILES | PI4K2A block | DRD3 antagonist | LDHA block | DRD3 agonist | PI5P4Ka inh
COc1ccc(NC(=O)c2ccc(NC(=O)CN3CCN(c4ccc(O)cc4)CC3)cc2)cc1 | -29.7 | 7.9 | 10.7 | 81.8* | -23.8
O=S(=O)(Nc1nc2ccccc2nc1Nc1ccc(C(F)(F)F)cc1)c1ccccc1 | . | . | -5.7 | . | .
O=C(/C=C/c1ccccc1)Nc1cccc(C(=O)O)c1 | -8.5 | 30.2 | -12.3 | 2.4 | -13.3
COc1ccc(C2SCc3cc(C)c(C)cc3CS2)cc1OC | . | . | 3.3 | . | .
CCN(CC)S(=O)(=O)c1ccc(OC)c(NC(=O)c2ccc([N+](=O)[O-])cc2)c1 | 6.6 | -16.9 | -6.5 | -6.0 | -6.6
c1cc(-c2nnc3n2N=C(c2ccc4c(c2)OCO4)CS3)ccn1 | -0.5 | . | . | . | .
CC1CCN(CCOCCOc2ccccc2-c2ccccc2)CC1 | -5.3 | -82.2* | -10.9 | -19.5 | 1.5
CCOc1ccc(C(C)(C)C)cc1S(=O)(=O)n1nc(C)cc1C | 9.8 | -50.2* | -2.6 | -0.8 | -3.3
O=C(CN1CCN(C(=O)c2ccccc2-c2ncc(-c3ccccc3)o2)CC1)N1CCCC1 | . | . | 3.5 | . | .
COC(=O)COc1ccc2c(=O)c(-c3ccc(Cl)cc3)coc2c1 | . | . | 3.6 | . | .
CN1c2ccccc2C(O)=C(C(=O)Nc2ccccc2)S1(=O)=O | -6.9 | 8.7 | 3.6 | 0.1 | 3.2
Cc1ccccc1-n1c(CSC(=N)N)nc2ccccc2c1=O | 4.6 | -72.2* | -11.2 | -3.9 | 0.6
O=c1[nH]n2c(=O)c3c([nH]c2c1N=Nc1cccc(Cl)c1)CCC3 | 2.0 | -10.9 | 2.0 | -4.9 | -57.7*
CC1CCN(S(=O)(=O)c2ccc(NC(=O)CN3CCN(c4ccccc4)CC3)cc2)CC1 | 1.7 | 11.7 | -6.5 | 109.6* | .
O=C(NCCS(=O)(=O)N1CCN(c2ccccc2)CC1)c1ccccc1F | -1.4 | -3.7 | -2.7 | -7.2 | -1.0
CCN(c1ccccc1)S(=O)(=O)c1ccc(Cl)c(NC(=O)CNCc2ccccc2OC)c1 | 6.2 | -65.7* | -15.6 | -34.0 | -0.6
CCOC(=O)Cc1csc(NC(=O)CN2CCCCC2)n1 | -5.2 | -54.8* | -4.5 | -8.3 | 1.5
c1ccc(CNCCCN2CCCCC2)cc1 | . | . | -0.8 | . | .
Cc1cccc(C)c1OCCCOc1ccc(Cl)cc1/C=N/NC(N)=O | . | . | -3.3 | . | .
O=C(NCCCN1CCN(CCCNC(=O)c2ccccc2F)CC1)c1ccccc1F | 0.3 | -51.3* | -0.4 | -1.7 | -1.7
COC(=O)c1c(Cl)c(C)nc2onc(C)c12 | . | . | 4.6 | . | .
Cc1ccccc1CS(=O)(=O)c1ncc(Cl)c(C(=O)Nc2ccc(F)cc2)n1 | -6.3 | -83.9* | -4.8 | -2.2 | -5.2
Cc1ccc(-n2c(C)cc(/C=N/NC(=O)CC3(C)OCCO3)c2C)c(C)c1 | -3.3 | -13.1 | 1.2 | -0.7 | -1.1
COc1ccc(C(=O)Nc2cc(-c3nc4cc(C)ccc4o3)ccc2C)cc1[N+](=O)[O-] | . | . | 5.2 | . | .
Cc1ccc(NS(=O)(=O)c2c(C)[nH]c(C)c2C(=O)N2CCCCC2)cc1C | -2.7 | ? | -2.5 | 1.0 | 0.4
SMILES | PI4K2A block | DRD3 antagonist | LDHA block | DRD3 agonist | PI5P4Ka inh
COc1cc2c(cc1OC)C(=O)C(Br)CC2 (stereo not given) | ? | ? | 23.8 | -3.7 | -50.6*
COc1cccc(Nc2nc3ccccc3nc2C(=O)OCC(C)C)c1 | . | . | 33.1 | . | .
CCc1nc2c(OCCC3CCCCC3)cccn2c1N(C)C(=O)c1ccc(OC)cc1 | -14.0 | -110.7* | 1.8 | -26.4 | -21.8
Cc1cc(C)cc(NC(=O)/C=C/c2ccc([N+](=O)[O-])s2)c1 | 7.8 | -0.8 | -8.5 | -1.6 | -15.9
Cc1cccc(C)c1NS(=O)(=O)c1c(C)[nH]c(C)c1C(=O)N1CCCCC1 | . | . | -10.5 | . | .
Cc1ccc2nc(-c3ccccc3)cc(C(=O)N3CCN(c4ccccc4O)CC3)c2c1 | 0.3 | 37.3 | 2.3 | 31.4* | 0.6
COc1cc(S(=O)(=O)NC2CC(C)(C)NC(C)(C)C2)c(C)cc1C | . | . | 1.9 | . | .
CCOc1ccc(Nc2nc3ccccc3c(=O)s2)cc1 | -9.2 | -22.9 | -8.2 | 2.4 | -6.2
OCCCN1CCN(CCCOc2ccccc2-c2ccccc2)CC1 | 0.1 | ? | -2.3 | -19.1 | 5.9
N#Cc1ccccc1CSc1nc(O)cc(=O)[nH]1 | -4.2 | 0.4 | -4.4 | -4.4 | -11.1
Cc1ccc(N(CC2=NCCN2)c2cccc(O)c2)cc1 | 2.4 | -63.0*! | -2.9 | -66.9 | -2.5
COC(=O)c1c(SCC(=O)NC2CCCCC2)[nH]c2ccccc2c1=O | -2.9 | -5.7 | 6.6 | -1.9 | -67.8*
NC(=S)N/N=C/c1coc2ccc(O)cc2c1=O | -12.1 | 24.7 | 3.7 | 3.9 | -72.0*
CN(C)C(CNC(=O)c1cccc(S(=O)(=O)N2CCN(c3ccc(F)cc3)CC2)c1)c1ccccc1 (stereo not given) | 1.7 | -80.6* | -4.6 | -16.2 | 22.6
O=C(NC1CCN(Cc2ccccc2)CC1)c1ccc(Cn2c(=S)[nH]c3ccc(N4CCOCC4)cc3c2=O)cc1 | -2.8 | -71.3* | -5.3 | -11.7 | -11.9
Cc1ccc(C(=O)NN=C(Cc2ccccc2)Cc2ccccc2)c(C)c1 | . | . | -0.2 | . | .
COc1ccc2c(=O)c(Oc3ccccc3)c(C)oc2c1 | . | . | 5.7 | . | .
COc1ccccc1CN1CCN(C(CC(C)C)c2nnnn2Cc2cccs2)CC1 (stereo not given) | -2.2 | -62.8* | 2.4 | -15.8 | 6.1
COC(=O)c1[nH]c2ccccc2c1NC(=O)CN1CCN(C(=O)c2ccco2)CC1 | -0.4 | -52.2* | 0.0 | 30.9* | -7.1
Cn1c(=O)c(-c2noc(C(=O)N3CCC(c4ccccc4)C3)n2)nn(-c2ccc(F)cc2)c1=O (stereo not given) | . | . | -8.9 | . | .
COc1ccc(N(C(=O)c2ccco2)C(C(=O)NC2CCCCC2)c2cccs2)cc1OC (stereo not given) | 2.7 | -18.7 | 0.8 | 6.6 | -4.4
CC(C)NCCCOc1ccc(Cl)cc1Br | 6.2 | -73.0* | -14.6 | 3.0 | 0.1
O=C(c1ccc(S(=O)(=O)N2CCCC2)cc1)N1CCN(Cc2ccc3c(c2)OCO3)CC1 | -1.4 | -51.5* | 4.2 | -12.7 | 8.9
Cc1ccccc1-c1nnn(CCCn2c(=O)c3c(ncn3C)n(C)c2=O)n1 | . | . | -0.5 | . | .
CN(C)S(=O)(=O)c1ccc(-c2csc(N/N=C/c3ccc(O)cc3)n2)cc1 | 0.8 | 59.8 | -5.8 | 34.8* | -63.3*
CCSC1=C(C#N)C2(CCCC2)C(C#N)=C(N)N1 | 1.2 | -26.7 | -2.1 | -7.2 | -56.7*
Cc1oc2cc(OCC(=O)NC(C)C)ccc2c(=O)c1-c1ccc(Cl)cc1 | . | . | -0.8 | . | .
CCC12CN3CC(CC)(CN(C1)C3c1ccc(O)c(OC)c1)C2O (stereo not given) | . | . | 14.9 | . | .
